{"source": "PubChem BioAssay (Tox21)", "key": {"[1]": {"experiment": "cAMP Responsive Elements (CRE) small molecule antagonists, cell-based qHTS assay: qHTS cell viability counter screen (AID 2060913); also: nearly all actives have a fitted effect of over 40% in size; also: potency is read from the fitted curve at half-maximal effect", "details": "CRE-bla HEK293T viability, CellTiter-Glo luminescence, 5 h; series mostly up to 92.4 µM", "method_in_brief": "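Viability of NKH477-stimulated (0.25 uM final) CRE-bla HEK293T cells is measured by CellTiter-Glo luminescence following 3 hrs compound exposure at 37 C.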"}, "[2]": {"experiment": "cAMP Responsive Elements (CRE) small molecule agonists, cell-based qHTS assay: qHTS cell viability counter screen (AID 2060914); also: nearly all actives have a fitted effect of over 50% in size; also: potency is read from the fitted curve at half-maximal effect", "details": "CRE-bla HEK293T viability, CellTiter-Glo luminescence, 5 h; series mostly up to 92.4 µM", "method_in_brief": "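Cytotoxicity was measured as ATP luminescence (CellTiter-Glo, 30 min at room temperature) in the same wells as the CRE-bla FRET read-out. HEK293T CRE-bla cells had 3 h compound exposure at 37C/5% CO2.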"}}, "note": "Inconclusive results are not listed. Entries that show only a call come without a potency. Active and inactive are the calls of the source. Calls follow the shape of the dose curve; as a rule, active = well fitted cell-killing curve with a large enough effect in the repeat runs; inconclusive = weak or mixed curves, or effect the other way; inactive = flat fitted curve, though single readings scatter.", "data": [{"molecule": "COC(=O)c1cncn1C(C)c1ccccc1", "note": "(configuration not stated)", "values": [{"measurement": "Potency", "setting": "[1]", "value": "inactive"}, {"measurement": "Potency", "setting": "[2]", "value": "inactive"}]}, {"molecule": "ClCC(Cl)CCl", "values": [{"measurement": "Potency", "setting": "[1]", "value": "inactive"}, {"measurement": "Potency", "setting": "[2]", "value": "inactive"}]}, {"molecule": "COP(=S)(NC(C)C)Oc1ccc(C)cc1[N+](=O)[O-]", "note": "(configuration not stated)", "values": [{"measurement": "Potency", "setting": "[1]", "value": "inactive"}, {"measurement": "Potency", "setting": "[2]", "value": "inactive"}]}, {"molecule": "C#CC(C)(C)O", "values": [{"measurement": "Potency", "setting": "[1]", "value": "inactive"}, {"measurement": "Potency", "setting": "[2]", "value": "inactive"}]}, {"molecule": "Cc1c([N+](=O)[O-])cc2c(c1[N+](=O)[O-])C(C)(C)CC2(C)C", "values": [{"measurement": "Potency", "setting": "[1]", "value": "inactive"}, {"measurement": "Potency", "setting": "[2]", "value": "inactive"}]}, {"molecule": "Cl", "values": [{"measurement": "Potency", "setting": "[1]", "value": "inactive"}, {"measurement": "Potency", "setting": "[2]", "value": "inactive"}]}, {"molecule": "O=C(Nc1ccccc1)N(Cc1ccc(Cl)cc1)C1CCCC1", "values": [{"measurement": "Potency", "setting": "[1]", "value": "inactive"}, {"measurement": "Potency", "setting": "[2]", "value": "inactive"}]}, {"molecule": "CCOS(=O)(=O)OCC", "values": [{"measurement": "Potency", "setting": "[1]", "value": "inactive"}, {"measurement": "Potency", "setting": "[2]", "value": "inactive"}]}, {"molecule": "CC[C@H](C)[C@H]1O[C@]2(C=C[C@@H]1C)C[C@@H]1C[C@@H](C/C=C(\\C)[C@@H](O[C@H]3C[C@H](OC)[C@@H](O[C@H]4C[C@H](OC)[C@@H](NC)[C@H](C)O4)[C@H](C)O3)[C@@H](C)/C=C/C=C3\\CO[C@@H]4[C@H](O)C(C)=C[C@@H](C(=O)O1)[C@]34O)O2", "values": [{"measurement": "Potency", "setting": "[1]", "value": "15.4 µM (active)"}, {"measurement": "Potency", "setting": "[2]", "value": "19.3 µM (active)"}]}, {"molecule": "ClCc1ccc(Cl)cc1Cl", "values": [{"measurement": "Potency", "setting": "[1]", "value": "inactive"}, {"measurement": "Potency", "setting": "[2]", "value": "inactive"}]}, {"molecule": "c1cc[c]([Sb]([c]2ccccc2)[c]2ccccc2)cc1", "values": [{"measurement": "Potency", "setting": "[1]", "value": "inactive"}, {"measurement": "Potency", "setting": "[2]", "value": "inactive"}]}]}
